Measured values as given in PubChem BioAssay.
“And” between values parts separate entries of the source, which are not always exact repeats. Equal values may be shown once. Inconclusive results are not listed. A structure can be active in one record and inactive in another. The source made the active and inactive calls. Unless noted, no cut-off is given here; in the data, nearly all actives have AC50 up to about 26 µM.

Experiments:
[1] = ICB984 medulloblastoma cell growth inhibition, synergistic combos for chromothripsis tumors, cisplatin or BGB combos (AID 1671451); settings: ICB984 medulloblastoma cells, drug combinations, stronger effect = higher value;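 note: cells exposed for 96 hours before readout; 0% = vehicle DMSO and 100% = killing by high DMSO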
[2] = LFS_MB_1R medulloblastoma cell growth inhibition, synergistic combos for chromothripsis tumors, cisplatin or BGB combos (AID 1671452; in the data active = inhibition above about 80%;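 note: cells exposed for 96 hours before readout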); settings: LFS_MB_1R medulloblastoma cells, stronger effect = higher value
[3] = HTB85 osteosarcoma cell growth inhibition, synergistic combos for chromothripsis tumors, BGB or cisplatin IC20 combos (AID 1671453; in the data active = inhibition above about 80%;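 note: cells exposed for 96 hours before readout; 0% = vehicle DMSO and 100% = high DMSO killing control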); settings: HTB85 osteosarcoma cells, drug combinations, stronger effect = higher value
[4] = CRL2098 osteosarcoma cell growth inhibition, synergistic combos for chromothripsis tumors, BGB or cisplatin IC20 combos (AID 1671454; in the data active = inhibition above about 80%;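 note: cells exposed for 96 h before readout; 0% = vehicle DMSO and 100% = killing by high DMSO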); settings: CRL2098 osteosarcoma cells, drug combinations, stronger effect = higher value
[5] = HD-MB03 medulloblastoma cell growth inhibition, synergistic combos for chromothripsis tumors, BGB or cisplatin IC20 combos (AID 1671455; in the data active = inhibition above about 83%;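 note: 0% = vehicle DMSO and 100% = high DMSO as cytotoxic control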); settings: HD-MB03 medulloblastoma cells, stronger effect = higher value
[6] = viability loss in pontine glioma line – cell-based, SU-DIPG-XXV, MIPE5.0, CellTiter-Glo, qHTS, dose response (AID 1347065); settings: CellTiter-Glo ATP luminescence;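 note: cells exposed to compound for 48 hours before ATP readout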
[7] = SU-DIPG-VI glioma cell viability, MIPE4.0 library, CellTiter-Glo luminescence, qHTS (AID 1347066; cut-off not given, nearly all actives have AC50 up to about 30 µM;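 note: cells exposed to compound for 48 hours before readout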); settings: CellTiter-Glo ATP luminescence
[8] = JHH-DIPG-1 glioma cell viability, MIPE5.0 library, CellTiter-Glo luminescence, qHTS (AID 1347067); settings: JHH-DIPG-1 glioma viability, CellTiter-Glo ATP luminescence;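 note: cells exposed to compound for 48 hours before readout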
[9] = SU-DIPG-XXV glioma cell viability, MIPE5.0 library, qHTS (AID 1347068; cut-off not given, nearly all actives have IC50 up to about 30 µM)
[10] = target: NAD(+) hydrolase SARM1 (Homo sapiens) (UniProt Q6SZW1); experiment: SARM1 TIR NADase inhibitors, cell lysate, NAD-Glo luminescence (AID 1508614;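 active = compound whose remaining NAD level is above about 45 nM, limit read from the data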;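 note: higher remaining NAD means stronger inhibition of SARM1 NADase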); settings: SAM-TIR HEK293T lysate NADase, at 1 µM, stronger effect = higher value
Chain of NAD(+) hydrolase SARM1 (Homo sapiens) (Q6SZW1 whole entry, looked up, the tested form may be a part): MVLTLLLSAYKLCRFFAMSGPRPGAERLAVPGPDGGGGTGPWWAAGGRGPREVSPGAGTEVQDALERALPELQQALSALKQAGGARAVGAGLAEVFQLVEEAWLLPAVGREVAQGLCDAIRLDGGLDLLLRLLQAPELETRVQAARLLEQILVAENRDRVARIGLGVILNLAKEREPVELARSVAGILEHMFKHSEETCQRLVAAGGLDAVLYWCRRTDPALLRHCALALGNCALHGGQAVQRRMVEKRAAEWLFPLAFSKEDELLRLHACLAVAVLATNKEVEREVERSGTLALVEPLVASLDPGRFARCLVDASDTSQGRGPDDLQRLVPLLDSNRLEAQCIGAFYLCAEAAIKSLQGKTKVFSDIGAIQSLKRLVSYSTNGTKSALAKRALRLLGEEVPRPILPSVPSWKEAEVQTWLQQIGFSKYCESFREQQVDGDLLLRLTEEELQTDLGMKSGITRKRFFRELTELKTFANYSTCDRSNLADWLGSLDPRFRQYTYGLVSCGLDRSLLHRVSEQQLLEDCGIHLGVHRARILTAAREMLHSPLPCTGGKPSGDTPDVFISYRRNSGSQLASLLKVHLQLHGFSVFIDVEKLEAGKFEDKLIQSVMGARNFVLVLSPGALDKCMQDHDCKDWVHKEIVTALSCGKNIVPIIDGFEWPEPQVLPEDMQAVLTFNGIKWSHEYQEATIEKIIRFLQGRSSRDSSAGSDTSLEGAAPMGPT

[11] = target: Mitogen-activated protein kinase 7 (Homo sapiens) (UniProt Q13164); experiment: ERK5 transactivation activators in reporter cells, primary screen, cell-based, HTS (AID 1508626;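 active = luciferase signal above three times the same-plate solvent-only control wells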;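 note: luciferase driven by Gal4-ERK5 fusion binding five Gal4 sites before minimal TATA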); settings: HeLa Gal4-ERK5 transactivation, 18 h, at 5 µM, stronger effect = higher value
Chain of Mitogen-activated protein kinase 7 (Homo sapiens) (Q13164 whole entry, looked up, the tested form may be a part): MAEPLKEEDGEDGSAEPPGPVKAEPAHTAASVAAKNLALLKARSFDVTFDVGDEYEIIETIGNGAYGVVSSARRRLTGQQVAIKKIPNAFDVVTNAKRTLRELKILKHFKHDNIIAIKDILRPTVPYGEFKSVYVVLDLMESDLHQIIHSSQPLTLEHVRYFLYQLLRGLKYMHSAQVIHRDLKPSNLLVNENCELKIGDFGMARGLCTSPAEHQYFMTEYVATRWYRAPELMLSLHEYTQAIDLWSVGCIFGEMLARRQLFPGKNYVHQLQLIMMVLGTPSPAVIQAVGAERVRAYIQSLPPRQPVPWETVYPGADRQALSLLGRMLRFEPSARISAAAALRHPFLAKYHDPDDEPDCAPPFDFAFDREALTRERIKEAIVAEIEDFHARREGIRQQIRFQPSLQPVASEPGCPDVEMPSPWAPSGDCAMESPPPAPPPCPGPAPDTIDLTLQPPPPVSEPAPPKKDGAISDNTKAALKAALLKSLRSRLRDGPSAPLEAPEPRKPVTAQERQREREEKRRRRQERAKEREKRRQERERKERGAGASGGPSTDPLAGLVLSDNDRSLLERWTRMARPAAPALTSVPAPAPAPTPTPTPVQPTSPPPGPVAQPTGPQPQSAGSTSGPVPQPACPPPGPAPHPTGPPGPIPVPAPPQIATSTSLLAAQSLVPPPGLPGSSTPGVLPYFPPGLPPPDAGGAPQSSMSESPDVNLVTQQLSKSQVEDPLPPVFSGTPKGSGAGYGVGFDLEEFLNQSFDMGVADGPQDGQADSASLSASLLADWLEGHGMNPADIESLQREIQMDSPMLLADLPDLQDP

[12] = survival rescue of mitochondrial mutant cells in low glucose, primary screen, MELAS cybrids, Rieske KO mouse fibroblasts, CellTiter-Glo (AID 1508586;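 active = mean z-score across replicates of 1.96 or higher in either the MELAS or the Rieske mutant cell line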;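 note: z relative to plate mean and SD of compound and empty wells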)
[13] = viability rescue of complex I mutant cybrids, primary screen, cell-based, galactose medium, ATP luminescence (AID 1645843;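 active = z-score of at least 1.8 in each of two replicates, scored against plate mean and spread of sample wells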;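 note: positive z means more ATP and so rescue of galactose-driven cybrid death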); settings: complex I mutant cybrid cells, 72 h, stronger effect = higher value
[14] = sensitizers of A549 cells to miR-34 induction, primary screen, imaging, A549 dox-inducible miR-34, nuclei and caspase counts (AID 1347080;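 active = compounds whose cell count with miR-34 switched on is under 0.7 times the count with it off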); settings: A549 miR-34 inducible, Hoechst nuclei count, 48 h
[15] = MELAS cybrid survival, CellTiter-Glo 48 h, stronger effect = higher value
[16] = Rieske KO mouse fibroblast survival, CellTiter-Glo 72 h
[17] = stronger effect = lower value, cell number ratio, induced over uninduced
[18] = measured here: relative caspase fold change +Dox/-Dox
[19] = measured here: total cells with miR-34 induction, stronger effect = lower value
[20] = measured here: total cells without miR-34 induction

With `CNNCc1ccc(C(=O)NC(C)C)cc1` the inhibition ([1]; cisplatin combo, at 0.05 µM) was -31.7% and 4.83%, the inhibition ([1]; cisplatin combo, at 0.5 µM) was -11.9% and -3.72% and the inhibition ([1]; cisplatin combo, at 5 µM) was 2.16% and -28.3%. For the same compound, the inhibition ([1]; measured here: 5 uM single agent, at 5 µM) was 3.31% and -11.8%, the inhibition ([2]; at 0.5 µM) was 9.11% (inactive) and -17.9% (inactive) and the inhibition ([2]; measured here: combination with BGB IC40, at 0.05 µM) was 11.1% and -7.89%. The inhibition ([2]; measured here: combination with cisplatin, at 0.5 µM) was 9.64% and -15.3%, the inhibition ([2]; measured here: combination with cisplatin, at 5 µM) was -32.2% and -1.85% and the inhibition ([3]; at 0.5 µM) was -1.94% (inactive) and -4.22% (inactive). For the same compound, the inhibition ([3]; measured here: with BGB IC20, at 0.5 µM) was 2.72% and -14.1%, the inhibition ([3]; measured here: with BGB IC20, at 5 µM) was 4.14% and -30.2% and the inhibition ([3]; measured here: with cisplatin IC20, at 0.5 µM) was -5.46% and -13.6%. The inhibition ([3]; measured here: with cisplatin IC20, at 5 µM) was -7.6% and -38.8%, the inhibition ([3]; single agent, at 5 µM) was 3.42% and -2.23% and the inhibition ([4]; at 0.5 µM) was 3.58% (inactive) and -35.9% (inactive). The inhibition ([4]; measured here: combination with BGB at IC20, at 0.5 µM) was -18.3% and -64.1%, the inhibition ([4]; measured here: combination with cisplatin at IC20, at 0.5 µM) was -1.94% and -14.9% and the inhibition ([5]; at 0.5 µM) was 1.99% (inactive) and 3.37% (inactive). The inhibition ([5]; measured here: combo with BGB at IC20, at 0.5 µM) was -4.48% and 4.11% and the inhibition ([5]; measured here: combo with cisplatin at IC20, at 0.5 µM) was 6.48% and 0.786%.

For `COc1ccc2nc(S(=O)Cc3ncc(C)c(OC)c3C)[nH]c2c1` (stereo not given), the outcome [6] was “inactive”, the outcome [7] was “inactive” and the outcome [8] was “inactive”. For the same compound, the outcome [9] was “inactive”, the remaining NAD [10] was 10 nM (inactive) and the luciferase signal [11] was 68 AU (inactive).

For `O=C(O)/C=C/c1ccc(Cn2ccnc2)cc1`, the outcome [6] was “inactive”, the outcome [7] was “inactive” and the outcome [9] was “inactive”. For the same compound, the z-score [12, 15] was -1.23 (inactive) and 0.348 (inactive), the z-score [12, 16] was 0.0439 and 0.14 and the z-score [13] was 0 (inactive) and 0.26 (inactive).

For `CCN1CCN(C(=O)N[C@@H](C(=O)N[C@@H]2C(=O)N3C(C(=O)O)=C(CSc4nnnn4C)CS[C@H]23)c2ccc(O)cc2)C(=O)C1=O`, the outcome [6] was “inactive”, the outcome [8] was “inactive” and the outcome [9] was “inactive”. The fold change [14, 17] was 0.863 (inactive) and 0.844 (inactive), the fold change [14, 18] was 1.41 and 1.35 and the cell count [14, 19] was 7800 and 9270. The cell count [14, 20] was 9050 and 11000, the z-score [12, 15] was -0.583 (inactive) and -0.0634 (inactive) and the z-score [12, 16] was -0.0146 and -0.684. The remaining NAD [10] was 10 nM (inactive), the luciferase signal [11] was 88 AU (inactive) and the z-score [13] was -0.045 (inactive).

For `COc1ccc(C(=O)CC(=O)c2ccc(C(C)(C)C)cc2)cc1`, the outcome [6] was “inactive”, the outcome [8] was “inactive” and the outcome [9] was “inactive”. For the same compound, the fold change [14, 17] was 0.967 (inactive) and 0.867 (inactive), the fold change [14, 18] was 0.938 and 3.78 and the cell count [14, 19] was 7480 and 11300. The cell count [14, 20] was 7740 and 13000, the z-score [12, 15] was -0.399 (inactive) and 2 (active) and the z-score [12, 16] was 0.325 and 0.254. For the same compound, the remaining NAD [10] was 10 nM (inactive) and the luciferase signal [11] was 44 AU (inactive).
